Here are results for 29 compounds from PubChem BioAssay AID1851 (National Center for Advancing Translational Sciences (NCATS), 2009).

For orientation: AC50 means the concentration giving half of the maximal activity seen.

Among all 16,000 compounds or so, about 5,100 (32%) were called active. About 25% were inconclusive and are not listed. Calls follow the shape of the dose curve; as a rule, active = well fitted curve in the direction sought with a large enough effect; inconclusive = small, poorly fitted or top-dose-only effect, or effect the other way; inactive = no such curve, though single readings can be large or run the other way. This is one part of the list.
% is scaled to controls: 0 for no effect and ±100 for the full control effect.

The target in the assay is Cytochrome P450 3A4 (Homo sapiens) (UniProt P08684). As to the kind of experiment: Cytochrome panel assay with activity outcomes. To be noted: recombinant CYP, pro-luciferin dealkylation, luminescence, p450-cyp3a4; series mostly up to 57.1 µM; activity, negative = inhibition: at the top concentration. The method, then: The P450 gene superfamily is involved in the metabolism and clearance of xenobiotics. This assay used various human CYP P450 isozymes to measure the dealkylation of various pro-luciferin substrates to luciferin. The luciferin is then measured by luminescence after the addition of a luciferase detection reagent. Pro-luciferin substrate concentration in the assay was equal to its KM for its CYP P450 isozyme. Inhibitors and some substrates limit the production of luciferin, and decrease measured luminescence.
Chain of Cytochrome P450 3A4 (Homo sapiens) (P08684 whole entry, looked up): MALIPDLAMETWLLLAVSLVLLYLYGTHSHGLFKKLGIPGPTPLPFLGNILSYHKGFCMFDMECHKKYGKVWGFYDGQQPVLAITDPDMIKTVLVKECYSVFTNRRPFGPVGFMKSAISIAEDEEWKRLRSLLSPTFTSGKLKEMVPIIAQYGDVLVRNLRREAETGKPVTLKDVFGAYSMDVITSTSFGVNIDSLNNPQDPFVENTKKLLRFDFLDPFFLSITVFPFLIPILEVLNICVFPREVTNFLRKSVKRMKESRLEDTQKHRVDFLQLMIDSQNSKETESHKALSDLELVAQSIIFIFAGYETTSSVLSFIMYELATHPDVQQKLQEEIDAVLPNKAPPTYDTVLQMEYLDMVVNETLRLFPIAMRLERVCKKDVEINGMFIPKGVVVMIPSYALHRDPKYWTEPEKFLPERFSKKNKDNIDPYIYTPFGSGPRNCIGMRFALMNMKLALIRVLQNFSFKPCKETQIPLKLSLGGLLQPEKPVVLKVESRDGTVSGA
NCGC Assay Protocol Summary:
1, Reagent, 2 uL, Isozyme and Pro-Luciferin
2, Library compounds, 23 nl, 40 uM to 0.24 nM dilution series
3, Controls, 23 nl, Isozyme specific inhibitor
4, Reagent, 2 uL, NADPH regeneration solution
5, Incubation time, 60 min, Isozyme specific temperature
6, Reagent, 4ul, Detection reagent
7, Incubation time, 20 min, Isozyme specific temperature
8, Detection, 1 sec, ViewLux luminescent read
The luciferase-based P450-GloTM Screening Systems were obtained from Promega (Madison, WI) for CYP 1A2 (V9770), CYP 2C9 (V9790), CYP2 C19 (V9880), CYP 2D6 (V9890), and CYP 3A4 Luciferin-PPXE (V9910) and were adapted for 1,536-well microplates and an automated protocol. The control compounds furafylline for 1A2 (F124), sulfaphenazole for CYP 2C9 (S0758), ketoconazole for CYP 2C19 (K1003), quinidine for 2D6 (Q3625), and ketoconazole for 3A4 (K1003) were purchased from Sigma Aldrich (St. Louis, MO). Recombinant P450 enzymes were obtained from baculovirus constructs expressed in insect cells (BD/Gentest).
Medium-binding white solid Kalypsys plates used. Mixtures kept on ice. 1A2: 10 nM 1A2, 100 uM Luc-ME, 100 mM KPO4; 2C9: 10 nM 2C9, 100 uM Luc-H, 25 mM KPO4; 2C19: 5 nM 2C19, 10 uM Luc-H EGE, 50 mM KPO4; 2D6: 5 nM 2D6, 30 uM Luc-ME EGE, 100 mM KPO4; 3A4: 10 nM, 25 uM Luc-PPXE. All amounts are reflected in their final concentration, working concentration is 2x.
NADPH regeneration solution: 1.3 mM NADP+, 3.3 mM glucose-6-phosphate, 3.3 mM MgCl2, 0.4 U/mL glucose-6-phosphate dehydrogenase for all isozymes, 200 mM KPO4 for 3A4. Mixture prepared at RT but kept on ice during automated run.
RT incubation in auxilliary plate hotel for 1A2, 2D6, and 3A4; 37C for 2C9 and 2C19.
Keywords: P450, CYP1A2, CYP2C19, CYP2C9, CYP2D6, CYP3A4, Luciferase, MLSMR, MLSCN, NIH Roadmap, qHTS, NCGC
Regarding `O=C1CC2(CCCC2)CC(=O)N1CCCCNC[C@H]1COc2ccccc2O1`, the AC50 is 0.631 µM (active).

In the case of `CC1(C)O[C@H]2[C@@H](O1)[C@@H](On1nnc3ccc(Cl)cc31)O[C@@H]2[C@@H]1COC(C)(C)O1`, the activity, negative = inhibition is -24.7% [at 11.4 µM] (inactive).

As for `O=C(CCn1c(=O)[nH]c2ccsc2c1=O)Nc1ccc(F)c(F)c1`, the “activity, negative = inhibition” value is 10.8% (inactive).

`CN(C)CCCN1c2ccc(O)cc2Sc2ccc(Cl)cc21`: the activity, negative = inhibition is -18.1% [at 11.4 µM] (inactive).

`CN(C)S(=O)(=O)c1ccc(NC(=O)c2cc(F)c(F)cc2Cl)cc1`: the “activity, negative = inhibition” value is 14.8% (inactive).

For the compound `CCCCOc1ccccc1N`, the “activity, negative = inhibition” value is -7.64% (inactive).

As to `CCC(C)(C(=O)NC1CCCC1)N(C(=O)c1ccccn1)c1ccccc1` (centres undefined), the AC50 was 5.01 µM (active).

With `c1csc(CNc2ccnc(-c3ccoc3)n2)c1`, the AC50 was 7.94 µM (active).

As to `O=C(O)C[C@H](S)C(=O)O`, the activity, negative = inhibition is -4.75% [at 11.4 µM] (inactive).

Turning to `CCc1c2c(nc3cccc(OC)c13)OC(CC)C2` (centres undefined), the “activity, negative = inhibition” value is -7.79% (inactive).

`COc1ccccc1CNc1ncncc1-c1ccccc1Cl`: the AC50 is 0.2 µM (active).

Regarding `O=C(NCCc1ccccn1)c1cc(C(=O)C2CCCCC2)c[nH]1`, the AC50 is 10 µM (active).

For the compound `Cc1cc(C(=O)N/N=C/c2cccc([N+](=O)[O-])c2)c(C)o1`, the “activity, negative = inhibition” value was -17% (inactive).

For the compound `CC1CCCC(NC(=O)CCn2c(=O)oc3ccccc32)C1C` (centres undefined), the AC50 was 14.1 µM (active).

As for `CCCn1c(-c2ccccc2)nc2c(=O)n(C)c(=O)[nH]c21`, the “activity, negative = inhibition” value was 5.61% (inactive).

With `CCN1C(=O)CC(N2CCN(CC(=O)NC(C)C)CC2)C1=O` (centres undefined), the “activity, negative = inhibition” value is 1.59% (inactive).

On to `CC1CN(C(=S)NC(=O)c2ccc([N+](=O)[O-])cc2)CC(C)O1` (centres undefined), for which the activity, negative = inhibition was 2.57% [at 2.29 µM] (inactive).

For the compound `COc1ccc(C(Cl)=C(c2ccc(OC)cc2)c2ccc(OC)cc2)cc1`, the activity, negative = inhibition was -23.8% [at 25.6 µM] (inactive).

Take `Cc1ccc(NC(=O)N/C=C/c2ccc(Cl)cc2)cc1`: the AC50 was 0.0501 µM (active).

Take `COc1ccc2[nH]cc(CCNc3nc(-c4ccoc4)nc4ccccc34)c2c1`: the AC50 was 3.16 µM (active).

As to `COc1ccccc1-c1nccc(NCc2cccnc2)n1`, the AC50 is 2.51 µM (active).

For `COc1ccc(CNc2ncncc2-c2ccccc2OC)c(OC)c1`, the AC50 is 0.316 µM (active).

As for `O=P(Cc1cc[n+]([O-])cc1)(c1ccccc1)c1ccccc1`, the AC50 is 14.1 µM (active).

For the compound `CCc1ccc(N/C(SCc2ccccc2C)=C(/C#N)C(=O)NCc2ccco2)cc1`, the AC50 is 6.31 µM (active).

As for `COC(=O)C1=C(C)OC(N)=C(C#N)C1C1CCCCC1` (centres undefined), the AC50 is 7.08 µM (active).

Take `Nc1ccccc1N=Nc1c(S(=O)(=O)O)cc2cc(S(=O)(=O)O)cc(O)c2c1O`: the activity, negative = inhibition was -15.9% [at 11.4 µM] (inactive).

With `CC(Cc1ccccc1)C(=O)NCc1ccccn1` (centres undefined), the “activity, negative = inhibition” value is -42.9% (inactive).

With `Cc1ccccc1-c1nc(NCc2cccnc2)c2ccccc2n1`, the AC50 is 0.501 µM (active).

Regarding `Cc1[nH]c2ccccc2c1-c1cc(-c2cc(-c3c(C)[nH]c4ccccc34)on2)no1`, the activity, negative = inhibition was -5.38% [at 11.4 µM] (inactive).
